According to PubChem BioAssay AID1159580 (chemical genetic matrix, 2015):
Hit rate of the full screen: of about 5,500 compounds, about 2,000 (36%) were called active. Roughly 18% stayed inconclusive and do not appear here. Cut-off read from the data, not from the text of the source: active = normalized growth mostly below about 0.91 (no sharp cut-off); inconclusive = no clear call, values can overlap the other calls; inactive = mostly above about 0.92. Some of the results follow.

Assay: chemical genetic growth profiling, strain panel (AID 1159580);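 note: tested at 20 µM; growth read once vehicle control cultures reached saturation at 30 °C; 1 = growth at the plate median or of vehicle wells; lower values mean less growth of the strain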
Conditions: S. cerevisiae deletion strains, growth OD

Measured: normalized growth

C=C1CCC(OC(C)=O)/C(C)=C/C[C@@H]2[C@@H]1CC2(C)C (some centres undefined)
inactive: locus YAL021C, strain ccr4, stronger effect = lower value 1.01 | locus YAL026C, strain drs2, stronger effect = lower value 1.01 | locus YAL030W, strain snc1, stronger effect = lower value 1.01 | locus YBL061C, strain skt5, stronger effect = lower value 1.01 | locus YBR009C, strain hhf1, stronger effect = lower value 1.01 | locus YBR021W, strain FUR4, stronger effect = lower value 1.02 | locus YBR023C, strain chs3, stronger effect = lower value 1.01 | locus YBR171W, strain sec66, stronger effect = lower value 1 | locus YBR229C, strain ROT2, stronger effect = lower value 1 | locus YBR231C, strain swc5, stronger effect = lower value 1.01 | locus YBR279W, strain paf1, stronger effect = lower value 1.01 | locus YCL011C, strain gbp2, stronger effect = lower value 1.02 | locus YCL016C, strain dcc1, stronger effect = lower value 1.01 | locus YCL029C, strain bik1, stronger effect = lower value 1.03 | locus YCL061C, strain MRC1, stronger effect = lower value 1.01 | locus YCL069W, strain vba3, stronger effect = lower value 1.01 | locus YCR088W, strain abp1, stronger effect = lower value 1.01 | locus YDL005C, strain med2, stronger effect = lower value 1.01 | locus YDL035C, strain GPR1, stronger effect = lower value 1.01 | locus YDL040C, strain nat1, stronger effect = lower value 1.01 | locus YDL074C, strain BRE1, stronger effect = lower value 1.02 | locus YDL101C, strain DUN1, stronger effect = lower value 1.02 | locus YDL185W, strain tfp1, stronger effect = lower value 1.03 | locus YDL192W, strain arf1, stronger effect = lower value 1.02 | locus YDR001C, strain nth1, stronger effect = lower value 1 | locus YDR069C, strain doa4, stronger effect = lower value 1.03 | locus YDR101C, strain arx1, stronger effect = lower value 0.983 | locus YDR137W, strain rgp1, stronger effect = lower value 0.929 | locus YDR159W, strain sac3, stronger effect = lower value 1.02 | locus YDR162C, strain NBP2, stronger effect = lower value 0.997 | locus YDR195W, strain ref2 1.02 | locus YDR297W, strain sur2, stronger effect = lower value 1.02 | locus YDR318W, strain mcm21, stronger effect = lower value 1.03 | locus YDR334W, strain swr1, stronger effect = lower value 1.01 | locus YDR335W, strain msn5, stronger effect = lower value 1.01 | locus YDR388W, stronger effect = lower value 1.02 | locus YDR392W, strain spt3, stronger effect = lower value 0.812 | locus YDR502C, strain sam2, stronger effect = lower value 1.03 | locus YEL003W, strain gim4, stronger effect = lower value 1.02 | locus YEL037C, strain rad23, stronger effect = lower value 1.01 | locus YEL061C, strain CIN8 (second series), stronger effect = lower value 1.02 | locus YER015W, strain faa2, stronger effect = lower value 1.01 | locus YER016W, strain bim1, stronger effect = lower value 1.01 | locus YER110C, stronger effect = lower value 1.03 | locus YER111C, strain swi4, stronger effect = lower value 1.01 | locus YER155C, strain BEM2 (second series), stronger effect = lower value 1.03 | locus YER155C, strain BEM2, stronger effect = lower value 1.02 | locus YER167W, strain BCK2, stronger effect = lower value 1.01 | locus YFR010W, strain ubp6, stronger effect = lower value 1.01 | locus YGL078C, strain dbp3, stronger effect = lower value 1.04 | locus YGL086W, strain mad1, stronger effect = lower value 1.01 | locus YGL167C, strain pmr1, stronger effect = lower value 1.02 | locus YGL173C, strain kem1, stronger effect = lower value 1.01 | locus YGL227W, strain vid30, stronger effect = lower value 1.03 | locus YGL240W, strain doc1, stronger effect = lower value 1.01 | locus YGL248W, strain PDE1, stronger effect = lower value 1.01 | locus YGL253W, strain hxk2, stronger effect = lower value 1.01 | locus YGR078C, strain PAC10, stronger effect = lower value 1.03 | locus YGR135W, strain pre9, stronger effect = lower value 1.05 | locus YGR252W, strain gcn5, stronger effect = lower value 1.05 | locus YHR013C, strain ard1, stronger effect = lower value 1 | locus YHR027C, strain rpn1, stronger effect = lower value 1.01 | locus YHR030C, strain SLT2, stronger effect = lower value 1.01 | locus YHR079C, strain IRE1 (second series), stronger effect = lower value 1.02 | locus YHR094C, strain hxt1, stronger effect = lower value 1.01 | locus YHR129C, strain ARP1, stronger effect = lower value 1.01 | locus YHR142W, strain chs7, stronger effect = lower value 0.987 | locus YHR200W, strain rpn10, stronger effect = lower value 1 | locus YIL066C, strain RNR3, stronger effect = lower value 1 | locus YIL073C, strain SPO22, stronger effect = lower value 1.06 | locus YIL125W, strain kgd1, stronger effect = lower value 1 | locus YIR030C, strain dcg1, stronger effect = lower value 1.02 | locus YJL092W, strain hpr5, stronger effect = lower value 1.01 | locus YJL095W, strain BCK1 (second series), stronger effect = lower value 1.01 | locus YJL095W, strain BCK1, stronger effect = lower value 1.02 | locus YJL115W, strain asf1, stronger effect = lower value 1.01 | locus YJL129C, strain trk1, stronger effect = lower value 0.976 | locus YJL134W, strain LCB3, stronger effect = lower value 1.01 | locus YJL154C, strain vps35, stronger effect = lower value 1.01 | locus YJL164C, strain tpk1, stronger effect = lower value 1.01 | locus YJL166W, strain qcr8, stronger effect = lower value 1 | locus YJL168C, strain set2, stronger effect = lower value 1.02 | locus YJL187C, strain SWE1 (second series), stronger effect = lower value 1.05 | locus YJL187C, strain SWE1, stronger effect = lower value 1.01 | locus YJR075W, strain HOC1, stronger effect = lower value 1.02 | locus YKL009W, strain mrt4, stronger effect = lower value 1 | locus YKL068W, stronger effect = lower value 1.01 | locus YKL085W, strain MDH1 (second series), stronger effect = lower value 1.02 | locus YKL085W, strain MDH1, stronger effect = lower value 1.02 | locus YKL160W, strain elf1, stronger effect = lower value 1 | locus YKL190W, strain CNB1, stronger effect = lower value 1.01 | locus YKR001C, strain vps1, stronger effect = lower value 0.996 | locus YKR026C, strain gcn3, stronger effect = lower value 0.987 | locus YKR091W, strain srl3, stronger effect = lower value 1.01 | locus YLL001W, strain dnm1, stronger effect = lower value 1.02 | locus YLL026W, stronger effect = lower value 1.02 | locus YLL041C, strain sdh2, stronger effect = lower value 1.01 | locus YLR027C, strain aat2, stronger effect = lower value 1 | locus YLR039C, strain RIC1, stronger effect = lower value 0.957 | locus YLR058C, strain SHM2, stronger effect = lower value 1 | locus YLR102C, strain apc9, stronger effect = lower value 1 | locus YLR221C, strain rsa3, stronger effect = lower value 1.01 | locus YLR258W, strain gsy2, stronger effect = lower value 1.01 | locus YLR262C, strain YPT6 (second series), stronger effect = lower value 0.905 | locus YLR262C, strain YPT6, stronger effect = lower value 0.932 | locus YLR268W, strain sec22, stronger effect = lower value 0.995 | locus YLR320W, strain mms22, stronger effect = lower value 0.972 | locus YLR342W, strain FKS1, stronger effect = lower value 1.01 | locus YLR357W, strain rsc2, stronger effect = lower value 1.01 | locus YLR370C, strain arc18, stronger effect = lower value 1.01 | locus YLR371W, strain rom2, stronger effect = lower value 1.03 | locus YLR384C, strain iki3, stronger effect = lower value 0.999 | locus YLR418C, strain cdc73, stronger effect = lower value 1.06 | locus YML016C, strain PPZ1, stronger effect = lower value 1.02 | locus YML032C, strain rad52, stronger effect = lower value 0.995 | locus YML120C, strain ndi1, stronger effect = lower value 1.02 | locus YML124C, strain tub3, stronger effect = lower value 1.01 | locus YMR058W, strain fet3, stronger effect = lower value 1.01 | locus YMR078C, strain ctf18, stronger effect = lower value 1.03 | locus YMR125W, strain sto1, stronger effect = lower value 1.02 | locus YMR129W, stronger effect = lower value 1.01 | locus YMR205C, strain PFK2, stronger effect = lower value 0.996 | locus YMR223W, strain ubp8, stronger effect = lower value 1.02 | locus YMR231W, strain pep5, stronger effect = lower value 1.01 | locus YMR307W, strain GAS1, stronger effect = lower value 0.973 | locus YNL067W, strain RPL9B, stronger effect = lower value 1.02 | locus YNL071W, strain lat1, stronger effect = lower value 0.99 | locus YNL209W, strain ssb2, stronger effect = lower value 1.02 | locus YNL233W, strain BNI4, stronger effect = lower value 1.04 | locus YNL248C, strain rpa49, stronger effect = lower value 0.997 | locus YNL250W, strain rad50, stronger effect = lower value 1.07 | locus YNL271C, strain bni1, stronger effect = lower value 1.01 | locus YNL298W, strain CLA4, stronger effect = lower value 1.01 | locus YNL307C, strain MCK1, stronger effect = lower value 1.02 | locus YNL322C, strain KRE1 (second series), stronger effect = lower value 1.02 | locus YNL322C, strain KRE1, stronger effect = lower value 1.01 | locus YNR049C, strain mso1, stronger effect = lower value 1.02 | locus YNR052C, strain pop2, stronger effect = lower value 1.03 | locus YOL012C, strain htz1 1.04 | locus YOL147C, strain pex11, stronger effect = lower value 1.02 | locus YOR001W, strain rrp6, stronger effect = lower value 1.02 | locus YOR061W, strain CKA2, stronger effect = lower value 1 | locus YOR069W, strain VPS5, stronger effect = lower value 1.01 | locus YOR070C, strain gyp1, stronger effect = lower value 1 | locus YOR080W, strain dia2, stronger effect = lower value 1.01 | locus YOR083W, strain WHI5, stronger effect = lower value 1.01 | locus YOR106W, strain vam3, stronger effect = lower value 0.994 | locus YOR136W, strain idh2, stronger effect = lower value 0.997 | locus YOR144C, strain elg1, stronger effect = lower value 1.01 | locus YOR184W, strain ser1, stronger effect = lower value 0.992 | locus YOR265W, strain rbl2, stronger effect = lower value 1.01 | locus YOR270C, strain vph1, stronger effect = lower value 0.909 | locus YOR290C, strain snf2, stronger effect = lower value 0.963 | locus YOR316C, strain cot1, stronger effect = lower value 1.02 | locus YPL051W, strain arl3, stronger effect = lower value 0.994 | locus YPL055C, strain LGE1, stronger effect = lower value 1.04 | locus YPL078C, strain atp4, stronger effect = lower value 1 | locus YPL106C, strain sse1, stronger effect = lower value 1.05 | locus YPL240C, strain hsp82, stronger effect = lower value 1.01 | locus YPR119W, strain clb2, stronger effect = lower value 1.01 | locus YPR141C, strain kar3, stronger effect = lower value 1.02 | locus YPR163C, strain tif3, stronger effect = lower value 1 | locus YPR167C, strain met16, stronger effect = lower value 1.02 | strain wtn01, stronger effect = lower value 1
